The values below come from PubChem BioAssay.

Activity calls are given as the source filed them.

Assay [1] is described as follows: binders of probe aFSTL3 on microarray, primary screen, stem cell growth factor project, biochemical, small-molecule microarray, fluorescence 635/667 (AID 1064).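 Also: measures binding of the biotinylated anti-FSTL3 antibody to printed compounds.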 The note with it: higher = more signal.
Assay [2] can be described thus: binders from COS7 lysate, DM2A8 probe, primary screen, torsin A project, cell lysate, small-molecule microarray, fluorescence 635/667 (AID 1065). The note with it: higher = more signal, COS7 lysate expressing mutant human TOR1A.
Assay [3] is described as follows: binders of probe aFGF2 on microarray, primary screen, stem cell growth factor project, biochemical, small-molecule microarray, fluorescence 635/667 (AID 1067).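 Also: measures binding of biotinylated aFGF2 protein to printed compounds on slides; z-score merges feature fluorescence and signal-to-noise across triplicate slides.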 Particulars: higher = more signal.
Assay [4] in a line: binders of probe aFGF10 on microarray, primary screen, stem cell growth factor project, biochemical, small-molecule microarray, fluorescence 635/667 (AID 1071).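 Also: score merges 667 nm spot intensity and signal to noise from triplicate slides.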 Particulars: higher = more signal.
Assay [5] addresses Neurogenic locus notch homolog protein 2 (Homo sapiens) (UniProt Q04721). As to the kind of experiment: Notch2 binders on small-molecule microarrays, primary screen, biochemical, small-molecule microarray, 635 nm fluorescence, stem cell growth factors (AID 1073). Particulars: Notch2 binding, higher = more signal.
Assay [6] concerns the target Pro-neuregulin-1, membrane-bound isoform (Homo sapiens) (UniProt Q02297). The experiment in a line: NRG1 binders on small-molecule microarrays, primary screen, psychiatric disease protein project, biochemical, small-molecule microarray, fluorescence 635/667 (AID 1075).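 Also: score combines 667 nm spot fluorescence with signal to noise.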 The note with it: NRG1 binding, 635 nm fluorescence, higher = more signal.
Assay [7] concerns Neuregulin-1 EGF-like domain. The experiment in a line: binders of neuregulin-1 EGF-like domain, primary screen, biochemical, small-molecule microarray, 635 nm fluorescence (AID 1081).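 Also: binding of the protein to compounds printed on small-molecule microarray slides.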 The note with it: small-molecule microarray binding, higher = more signal.
Assay [8] in a line: FRG1 promoter luciferase signal modulators, primary screen, FRG1 inhibition for FSHD, cell-based, C2C12 myotubes, firefly/Renilla luciferase, luminescence (AID 1084). The note with it: higher = more signal, called active from +8 up or from −8 down.
Assay [9] is described as follows: binders of probe aFST on microarray, primary screen, stem cell growth factor project, biochemical, small-molecule microarray, fluorescence 635/667 (AID 1086).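 Also: score merges 667 nm fluorescence with signal-to-noise of each printed compound spot.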 Particulars: higher = more signal.
A short description of assay [10]: binders of probe aHhip on microarray, primary screen, stem cell growth factor project, biochemical, small-molecule microarray, fluorescence 635/667 (AID 1087).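 Also: score merges spot fluorescence at 667nm with spot signal to noise ratio.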 The note with it: higher = more signal.
Assay [11] relates to PRMT1 (protein arginine N-methyltransferase 1). As to the kind of experiment: PRMT1 binders on small-molecule microarrays, primary screen, biochemical, small-molecule microarray, 635 nm fluorescence (AID 1088).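 Also: binding of Prmt1 protein to compounds spotted on small-molecule microarray slides.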 The note with it: small-molecule microarray binding, higher = more signal.
A short description of assay [12]: yeast growth modulation, basal conditions, primary screen, YJM789 clinical isolate, OD600, 24 h (AID 1089).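 Also: growth of clinical yeast isolate S. cerevisiae YJM 789 seeded 1000 cells per well; test concentration not given here.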 Particulars: S. cerevisiae YJM789 growth, higher = more signal, called active from +8 up or from −8 down.
Assay [13] is described as follows: fission yeast growth modulation, primary screen, strain 972, OD600, 24 h, no modulator (AID 1090).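 Also: basal condition with compound alone and no growth modifier present; test concentration not given here.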 Particulars: S. pombe 972 growth, higher = more signal, called active from +8 up or from −8 down.
The nature of assay [14]: S. cerevisiae growth modulation with rapamycin, primary screen, strain BY4716, OD600, 96 h (AID 1091). Also: test concentration not given here. The note with it: higher = more signal, called active from +8 up or from −8 down.
Assay [15] has as its target Torsin-1A-interacting protein 2 (Homo sapiens) (UniProt Q8NFQ8). The experiment in a line: LULL1 binders on small-molecule microarray, primary screen, cell lysate, human LULL1 lysate, 635/667 nm fluorescence (AID 1092).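 Also: probe is lysate of COS7 cells overexpressing human LULL1; score merges per-feature 667 nm fluorescence with signal-to-noise.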 Particulars: hLULL1 lysate binding, 635 nm fluorescence, higher = more signal.
A short description of assay [16]: E. coli growth modulation, two-sided OD650, primary screen, E. coli filamentation project, strain DRC41, 24 h (AID 1093).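 Also: MC1000 strain lacking acrAB efflux and sulA so SOS filamentation is blocked; test concentration not given here.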 The note with it: OD650, 24 h, higher = more signal, called active from +8 up or from −8 down.
Assay [17] is described as follows: small-molecule microarray binders of probe aLefty2, primary screen, biochemical, biotinylated probe, 635/667 nm fluorescence (AID 1094).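 Also: score merges spot fluorescence near 667 nm with spot signal-to-noise ratio.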 Particulars: higher = more signal.
The subject of assay [18] is Noggin (protein binding on small-molecule microarray). As to the kind of experiment: Noggin binders on small-molecule microarray, primary screen, biochemical, 635/667 nm fluorescence (AID 1095).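 Also: score merges 667 nm feature fluorescence with signal to noise over triplicate slides.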 Particulars: 635 nm fluorescence, higher = more signal.
Assay [19] deals with Neurogenic locus notch homolog protein 3 (Homo sapiens) (UniProt Q9UM47). As to the kind of experiment: NOTCH3 binders on small-molecule microarray, primary screen, biochemical, 635/667 nm fluorescence (AID 1096). The note with it: NOTCH3 binding, 635 nm fluorescence, higher = more signal.
Chain of Neurogenic locus notch homolog protein 3 (Homo sapiens) (Q9UM47 whole entry, looked up): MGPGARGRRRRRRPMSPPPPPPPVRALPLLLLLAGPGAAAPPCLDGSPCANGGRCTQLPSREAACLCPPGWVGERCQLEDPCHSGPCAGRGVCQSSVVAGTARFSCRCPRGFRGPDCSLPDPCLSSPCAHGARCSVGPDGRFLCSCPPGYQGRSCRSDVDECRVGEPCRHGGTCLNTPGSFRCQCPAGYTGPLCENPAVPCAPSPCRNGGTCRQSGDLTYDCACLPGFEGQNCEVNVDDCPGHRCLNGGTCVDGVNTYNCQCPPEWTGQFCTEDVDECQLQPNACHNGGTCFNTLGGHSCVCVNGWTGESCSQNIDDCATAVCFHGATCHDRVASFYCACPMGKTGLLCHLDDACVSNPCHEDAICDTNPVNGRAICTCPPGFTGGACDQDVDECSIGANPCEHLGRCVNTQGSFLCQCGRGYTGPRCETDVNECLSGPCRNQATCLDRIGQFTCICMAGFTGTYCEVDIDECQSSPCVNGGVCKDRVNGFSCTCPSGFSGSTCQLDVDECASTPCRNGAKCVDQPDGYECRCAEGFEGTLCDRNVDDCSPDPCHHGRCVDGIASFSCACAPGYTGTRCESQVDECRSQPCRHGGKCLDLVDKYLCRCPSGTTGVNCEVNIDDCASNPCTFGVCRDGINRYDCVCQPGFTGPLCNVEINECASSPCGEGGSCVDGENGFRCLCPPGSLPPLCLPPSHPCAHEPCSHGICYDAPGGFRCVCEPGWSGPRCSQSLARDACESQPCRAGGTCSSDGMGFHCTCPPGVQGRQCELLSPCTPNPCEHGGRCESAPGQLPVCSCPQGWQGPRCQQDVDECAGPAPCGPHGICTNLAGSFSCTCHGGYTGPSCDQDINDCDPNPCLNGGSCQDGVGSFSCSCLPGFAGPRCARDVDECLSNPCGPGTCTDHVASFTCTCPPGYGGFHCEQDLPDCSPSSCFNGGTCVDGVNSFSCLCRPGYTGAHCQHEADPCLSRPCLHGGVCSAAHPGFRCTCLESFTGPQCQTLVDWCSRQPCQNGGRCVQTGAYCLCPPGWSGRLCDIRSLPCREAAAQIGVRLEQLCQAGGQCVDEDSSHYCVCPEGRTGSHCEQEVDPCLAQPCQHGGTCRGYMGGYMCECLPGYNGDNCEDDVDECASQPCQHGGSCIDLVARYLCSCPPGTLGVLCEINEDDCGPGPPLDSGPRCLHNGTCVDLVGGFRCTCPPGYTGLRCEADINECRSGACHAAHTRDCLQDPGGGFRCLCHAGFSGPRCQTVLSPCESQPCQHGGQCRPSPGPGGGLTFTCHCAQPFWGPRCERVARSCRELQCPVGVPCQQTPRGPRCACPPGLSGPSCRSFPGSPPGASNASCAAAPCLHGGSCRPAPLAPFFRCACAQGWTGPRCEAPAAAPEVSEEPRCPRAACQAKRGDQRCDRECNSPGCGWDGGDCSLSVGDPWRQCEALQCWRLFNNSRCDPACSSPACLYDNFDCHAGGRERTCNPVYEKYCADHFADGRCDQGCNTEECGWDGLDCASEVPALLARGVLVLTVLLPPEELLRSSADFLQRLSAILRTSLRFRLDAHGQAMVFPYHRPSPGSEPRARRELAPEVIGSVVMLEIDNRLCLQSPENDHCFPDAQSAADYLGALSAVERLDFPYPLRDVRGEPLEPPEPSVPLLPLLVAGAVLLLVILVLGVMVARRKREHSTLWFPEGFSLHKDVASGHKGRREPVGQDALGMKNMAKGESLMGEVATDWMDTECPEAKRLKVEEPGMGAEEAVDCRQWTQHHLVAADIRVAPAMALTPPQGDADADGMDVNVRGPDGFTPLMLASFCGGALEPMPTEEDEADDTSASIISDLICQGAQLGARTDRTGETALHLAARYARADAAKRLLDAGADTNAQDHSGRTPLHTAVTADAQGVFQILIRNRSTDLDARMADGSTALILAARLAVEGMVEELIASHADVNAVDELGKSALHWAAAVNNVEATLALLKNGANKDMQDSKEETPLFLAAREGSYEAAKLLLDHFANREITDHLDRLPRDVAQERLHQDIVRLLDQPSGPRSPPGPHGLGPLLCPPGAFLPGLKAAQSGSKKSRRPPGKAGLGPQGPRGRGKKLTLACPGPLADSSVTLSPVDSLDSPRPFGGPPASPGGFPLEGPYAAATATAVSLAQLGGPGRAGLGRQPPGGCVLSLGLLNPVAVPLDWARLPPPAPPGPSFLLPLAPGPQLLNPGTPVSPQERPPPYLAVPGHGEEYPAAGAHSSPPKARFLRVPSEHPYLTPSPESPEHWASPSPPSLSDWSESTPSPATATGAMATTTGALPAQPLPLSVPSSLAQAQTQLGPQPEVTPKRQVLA
The nature of assay [20]: small-molecule microarray binders of probe aEGFR, primary screen, biochemical, biotinylated probe, 635/667 nm fluorescence (AID 1097).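 Also: probe is a biotinylated anti-EGFR antibody binding compounds printed on slides; score combines fluorescence near 667 nm and signal to noise of each spot.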 Particulars: higher = more signal.

Chain of Torsin-1A-interacting protein 2 (Homo sapiens) (Q8NFQ8 whole entry, looked up): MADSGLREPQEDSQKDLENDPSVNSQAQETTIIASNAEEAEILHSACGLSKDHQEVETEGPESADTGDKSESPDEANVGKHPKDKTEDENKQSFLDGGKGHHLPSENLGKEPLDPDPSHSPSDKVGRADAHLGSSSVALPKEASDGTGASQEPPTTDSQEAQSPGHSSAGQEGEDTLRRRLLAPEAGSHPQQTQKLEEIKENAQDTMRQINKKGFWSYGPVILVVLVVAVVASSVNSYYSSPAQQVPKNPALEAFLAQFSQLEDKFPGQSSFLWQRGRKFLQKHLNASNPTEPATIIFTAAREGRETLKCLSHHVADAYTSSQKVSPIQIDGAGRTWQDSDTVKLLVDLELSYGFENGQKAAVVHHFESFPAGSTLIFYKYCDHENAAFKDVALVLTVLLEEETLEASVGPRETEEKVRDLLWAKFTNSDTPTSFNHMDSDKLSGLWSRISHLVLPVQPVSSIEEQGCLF
Chain of Pro-neuregulin-1, membrane-bound isoform (Homo sapiens) (Q02297 whole entry, looked up, the tested form may be a part, canonical isoform): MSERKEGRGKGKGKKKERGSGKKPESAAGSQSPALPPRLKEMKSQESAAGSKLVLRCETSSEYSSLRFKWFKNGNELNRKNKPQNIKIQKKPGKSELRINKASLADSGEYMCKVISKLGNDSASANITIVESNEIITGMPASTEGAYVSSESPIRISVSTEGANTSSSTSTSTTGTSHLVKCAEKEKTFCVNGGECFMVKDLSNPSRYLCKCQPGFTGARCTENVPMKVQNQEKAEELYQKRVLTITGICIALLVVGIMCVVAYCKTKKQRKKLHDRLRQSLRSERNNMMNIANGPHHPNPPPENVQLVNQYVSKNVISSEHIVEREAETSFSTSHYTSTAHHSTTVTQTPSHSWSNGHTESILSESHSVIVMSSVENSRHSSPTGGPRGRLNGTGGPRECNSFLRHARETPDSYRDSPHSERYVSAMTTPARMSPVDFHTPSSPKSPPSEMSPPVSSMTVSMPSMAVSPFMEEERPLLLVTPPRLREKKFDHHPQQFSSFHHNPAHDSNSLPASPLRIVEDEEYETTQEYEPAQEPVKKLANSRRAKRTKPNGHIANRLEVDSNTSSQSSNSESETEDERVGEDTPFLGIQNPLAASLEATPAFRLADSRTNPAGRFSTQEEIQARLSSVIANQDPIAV

As to `NC(=O)NCC#Cc1ccc2c(c1)[C@]1(C(=O)N2)[C@H](c2ccc(OCCO)cc2)N2[C@H](c3ccccc3)[C@H](c3ccccc3)OC(=O)[C@H]2[C@@H]1C(=O)N1CCN(c2ncccn2)CC1`, the composite z-score is -0.584 in assay [1]; 0.936 in [2]; -0.0767 in [3]; 0.766 in assay [4]; 0.0776 in assay [5]; 0.29 in assay [6]. Also, the composite z-score in assay [7] is -0.178; in assay [9], -0.194; in [10], -0.0564; in [11], 1.34; in assay [15] it was 1.6; in assay [17], -0.0933. In addition, the composite z-score in assay [18] was 1.63; in [19], 0.772; in assay [20], -0.15. Moreover, the z-score was 0.565 (inactive) in assay [8]; 1.77 (inactive) in [12]; 0.494 (inactive) in assay [13]; 4.43 (inactive) in assay [14]; 1.31 (inactive) in assay [16].

Regarding `CN1C(=O)C2C=CC(C(O)c3cccc4ccccc34)N(NC(=O)OC(C)(C)C)C2C1=O` (stereo not given), the composite z-score in assay [1] came out at 1.07; in assay [2], 1.79; in assay [3], 0.194; in assay [4], 0.586; in assay [5], 1.37; in [6], 2.11. The composite z-score in assay [7] is 1.15; in assay [9], 1.4; in assay [10], -0.0296; in assay [11] it was 1.25; in assay [15], 2.63; in [17], 0.712. The composite z-score in [18] was -0.773; in [19], 1.02; in [20] it was 0.37. Also, the z-score in assay [8] was 0.93 (inactive); in assay [12], -1.04 (inactive); in assay [13], -0.397 (inactive); in [14], -0.0612 (inactive); in assay [16], -0.094 (inactive).

Turning to `CC(C)C[C@@H]1NC(=O)[C@@]23C(=O)N[C@@H](Cc4ccccc4)C2[C@H](C)[C@@]2(C)O[C@H]2C3/C=C/C/C=C\CNC(=O)[C@@H]2CCCN2C1=O` (stereo not given in full), the composite z-score in [1] was -0.566; in assay [2], 0.0462; in [3], -0.106; in assay [4], -0.0448; in assay [5] it was -0.385; in [6], -0.492. Further, the composite z-score in [7] is -0.378; in assay [9] it was 0.0833; in assay [10], -0.0994; in assay [11] it was -0.653; in assay [15] it was 0.0315; in [17], -0.223. The composite z-score in assay [18] is 0.326; in assay [19], -0.46; in assay [20] it was -0.121. For the same compound, the z-score in assay [8] was 2.09 (inactive); in assay [12], 0.0289 (inactive); in [13], -0.151 (inactive); in [14], -0.453 (inactive); in assay [16] it was -0.762 (inactive).

With `COC(=O)C(CC#Cc1ccc2c(c1)[C@]1(C(=O)N2)[C@H](c2ccc(OCCO)cc2)N2[C@H](c3ccccc3)[C@H](c3ccccc3)OC(=O)[C@H]2[C@@H]1C(=O)O)C(=O)OC`, the composite z-score was 0.915 in [1]; 0.831 in assay [2]; 0.102 in assay [3]; 0.727 in [4]; 0.85 in assay [5]; 2.03 in assay [6]. For the same compound, the composite z-score in assay [7] amounted to 1.26; in assay [9] it was 1.37; in assay [10], 0.398; in [11] it was 1.53; in assay [15] it was 3.1; in assay [17] it was 0.607. The composite z-score in assay [18] is 0.612; in assay [19] it was 0.822; in [20], 0.374. For the same compound, the z-score in assay [8] is -0.434 (inactive); in assay [12] it was 2.49 (inactive); in assay [13] it was -0.0363 (inactive); in [14], -0.881 (inactive); in assay [16], 1.95 (inactive).

Turning to `C[N+](C)(C)CCCCCCNC(=O)[C@@H]1C[C@@H]2C(=O)NCC(=O)N2[C@@H]1c1cccc(OCCO)c1`, the composite z-score in assay [1] is -0.419; in assay [2], 0.488; in [3], -0.125; in assay [4] it was -0.114; in [5], 0.033; in assay [6], 0.021. The composite z-score was 1.22 in assay [7]; -0.0422 in [9]; -0.34 in [10]; 1.55 in assay [11]; 2.23 in assay [15]; -0.207 in assay [17]. Moreover, the figures for the composite z-score in assay [18], in [19] and in assay [20] were 1.49, 1.1 and -0.0531, respectively. In addition, the z-score was 4.06 (inactive) in [8]; -0.947 (inactive) in assay [12]; 0.0641 (inactive) in assay [13]; -0.683 (inactive) in assay [14]; 1.3 (inactive) in assay [16].
